Among the data in PubChem BioAssay are composite z-score, z-score and composite Z-score values, retold here.

In test [1] the test system is Human papillomavirus type 1a protein E7 (residues 44-93). The test is described as follows: HPV1a E7 fragment binders on microarrays, primary screen, biochemical, small-molecule microarray, residues 44-93, 635 nm fluorescence (AID 1108).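 Note: E7 fragment applied at 1 µg/mL in TBST for 1 h at 4 C; score combines spot fluorescence with its signal to noise ratio.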 As to conditions: small-molecule microarray binding, fluorescence 635 nm; higher = more signal.
A short description of test [2]: modulators of HCV replicon luciferase signal, primary screen, HCV replication inhibitor project, Huh7 cells, luciferase reporter (AID 1109).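 Note: huh7 hepatoma cells harbouring a luciferase neomycin HCV replicon reporter; luciferase luminescence as measure of HCV replicon replication; test concentration not given here.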 The note with it: 48 h, higher = more signal.
The target in test [3] is Left-right determination factor 2 (Homo sapiens) (UniProt O00292). The test is described as follows: LEFTY2 binders on small-molecule microarrays, primary screen, biochemical, small-molecule microarray, 635 nm fluorescence scan (AID 1110). As to conditions: LEFTY2 binding, higher = more signal.
Test [4] has as its target Calmodulin-1 (Homo sapiens) (UniProt P0DP23). The test is described as follows: CALM1 binders on microarrays, EGTA buffer, profiling panel, biochemical, small-molecule microarray, Cy5-labelled CALM1 (AID 1111).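 Note: labelled calmodulin applied in Tris saline Tween buffer holding calcium plus EGTA and DTT.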 The note with it: Cy5-CALM1 binding fluorescence, higher = more signal.
Test [5] shares this target. The test is described as follows: calcium-bound CALM1 binders on microarrays, profiling panel, artefact control for SMM control-protein annotation, biochemical, small-molecule microarray, Cy5-labelled CALM1, plus calcium (AID 1112).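 Note: score merges spot fluorescence with signal to noise from triplicate slides.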 The note with it: Cy5-CALM1 binding fluorescence, higher = more signal.
Test [6] is described as follows: small-molecule microarray binders of probe aWnt5a, primary screen, biochemical, biotinylated probe, 635/667 nm fluorescence (AID 1113).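 Note: score merges 667 nm fluorescence intensity with signal-to-noise per printed feature.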 As to conditions: higher = more signal.
Test [7] in a line: small-molecule microarray binders of probe aShh, primary screen, biochemical, biotinylated probe, 635/667 nm fluorescence (AID 1114).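 Note: probe is biotin-labelled aShh protein from a stem cell growth factor screen; measures binding of labelled protein to compounds printed on the slide; score merges feature fluorescence at 667 nm with signal-to-noise.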 As to conditions: higher = more signal.
Test [8] in a line: small-molecule microarray binders of probe aNog, primary screen, biochemical, biotinylated probe, 635/667 nm fluorescence (AID 1115).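 Note: probe is biotinylated aNog protein used at 0.15 µg/mL for 1 h at 4 C; z-score combines 667 nm fluorescence of each spot with its signal to noise.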 As to conditions: higher = more signal.
For test [9], the target named is Torsin-1A-interacting protein 1 (Homo sapiens) (UniProt Q5JTV8). The test is described as follows: LAP1 binders from COS7 cell lysate, primary screen, small-molecule microarray, 635/667 nm fluorescence (AID 1116). As to conditions: COS7-hLAP1 lysate binding, 635 nm fluorescence, higher = more signal.
Test [10] addresses Alpha-bungarotoxin (Bungarus multicinctus) (UniProt P60615). The test is described as follows: alpha-bungarotoxin binders on microarray, profiling panel, artefact control for SMM control protein annotation, biochemical, small-molecule microarray, Alexa647 label, 635/667 nm fluorescence (AID 1117). As to conditions: alpha-BTX-A647 binding fluorescence, higher = more signal.
Another test addresses Albumin (Bos taurus) (UniProt P02769). Kind of test: bovine serum albumin binders on microarray, profiling panel, artefact control for SMM control protein annotation, biochemical, small-molecule microarray, Alexa647 label, 635/667 nm fluorescence (AID 1118).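 Note: score merges 667 nm emission intensity and signal-to-noise per printed compound spot.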 The note with it: BSA-A647 binding, fluorescence 635 nm, higher = more signal.
Test [11] is described as follows: small-molecule microarray binders of probe aXIP, primary screen, biochemical, NeuroSMM set, 635/667 nm fluorescence (AID 1119).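 Note: probe is the protein aXip251-270 applied at 1 µg/mL to compound-printed slides; binding of probe to printed compounds measured as 667 nm fluorescence plus signal to noise.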 The note with it: higher = more signal, called active from +8 up or from −8 down.
A short description of test [12]: small-molecule binders of probe aNOTCH3, primary screen, biochemical, small-molecule microarray, 635/667 nm fluorescence (AID 1120).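 Note: probe is a biotin-tagged antibody raised against NOTCH3 rather than NOTCH3 protein; score merges spot fluorescence near 667 nm with spot signal to noise.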 As to conditions: higher = more signal.
The nature of test [13]: small-molecule binders of probe aNOTCH2, primary screen, biochemical, small-molecule microarray, 635/667 nm fluorescence (AID 1121).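 Note: score merges feature fluorescence read at 667 nm with its signal to noise.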 The note with it: higher = more signal.
Test [14] addresses Carbonic anhydrase 2 (Homo sapiens) (UniProt P00918). The test is described as follows: CAII small-molecule binders, profiling panel, biochemical, small-molecule microarray, Alexa647-labelled CAII (AID 1122). As to conditions: CAII-A647 binding fluorescence, higher = more signal.
Test [15] in a line: COS7 lysate on small-molecule microarray, probe aHis, 635 nm (AID 1123).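 Note: z-score combines 667nm fluorescence intensity with signal-to-noise per printed compound spot.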 The note with it: COS7 cell lysate, fluorescence, higher = more signal.
Test [16] can be described thus: compound binding in COS7 lysate, probe aLAP1, primary screen, cell lysate, small-molecule microarray (AID 1124).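 Note: lysate comes from COS7 cells expressing LAP1 and is applied at 0.3 µg/mL; score merges spot fluorescence near 667 nm with signal-to-noise over triplicate slides.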 The note with it: probe aLAP1, fluorescence, higher = more signal.
Another test relates to Sam68 (KHDRBS1). The test is described as follows: Sam68 small-molecule binders, primary screen, biochemical, small-molecule microarray, 635 nm fluorescence (AID 1125).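 Note: score merges 667 nm channel intensity with signal to noise over triplicate slides.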 The note with it: small-molecule microarray binding, higher = more signal.
For test [17], the system named is Chordin-like protein 2 (CHRDL2). The test is described as follows: CHRDL2 small-molecule binders, primary screen, biochemical, small-molecule microarray, 635 nm fluorescence (AID 1126).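 Note: printed compound slides probed with Chrdl2 protein at 4 µg/mL for 1 h at 4 C; score merges 667 nm emission intensity with signal to noise over three replicate slides.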 As to conditions: small-molecule microarray binding, fluorescence 635 nm; higher = more signal.
In test [18] the target is Concanavalin-A (Canavalia ensiformis) (UniProt P02866). Kind of test: ConA small-molecule binders, primary screen, artefact control for SMM control protein annotation, biochemical, small-molecule microarray, Alexa647 label, 635 nm (AID 1127).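 Note: z combines 667 nm emission intensity with signal-to-noise across three replicate slides.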 The note with it: ConA-A647 binding fluorescence, higher = more signal.

Activity calls are given as the source filed them.

Concanavalin-A (Canavalia ensiformis), sequence (P02866 whole entry, looked up): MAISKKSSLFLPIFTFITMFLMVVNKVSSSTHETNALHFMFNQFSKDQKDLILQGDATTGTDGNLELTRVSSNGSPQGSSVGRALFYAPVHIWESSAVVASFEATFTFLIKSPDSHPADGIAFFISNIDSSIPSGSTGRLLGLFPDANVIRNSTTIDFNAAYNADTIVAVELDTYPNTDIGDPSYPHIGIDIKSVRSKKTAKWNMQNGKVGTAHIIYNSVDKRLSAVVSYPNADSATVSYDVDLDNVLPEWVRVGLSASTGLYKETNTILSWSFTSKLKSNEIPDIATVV
Torsin-1A-interacting protein 1 (Homo sapiens), sequence (Q5JTV8 whole entry, looked up): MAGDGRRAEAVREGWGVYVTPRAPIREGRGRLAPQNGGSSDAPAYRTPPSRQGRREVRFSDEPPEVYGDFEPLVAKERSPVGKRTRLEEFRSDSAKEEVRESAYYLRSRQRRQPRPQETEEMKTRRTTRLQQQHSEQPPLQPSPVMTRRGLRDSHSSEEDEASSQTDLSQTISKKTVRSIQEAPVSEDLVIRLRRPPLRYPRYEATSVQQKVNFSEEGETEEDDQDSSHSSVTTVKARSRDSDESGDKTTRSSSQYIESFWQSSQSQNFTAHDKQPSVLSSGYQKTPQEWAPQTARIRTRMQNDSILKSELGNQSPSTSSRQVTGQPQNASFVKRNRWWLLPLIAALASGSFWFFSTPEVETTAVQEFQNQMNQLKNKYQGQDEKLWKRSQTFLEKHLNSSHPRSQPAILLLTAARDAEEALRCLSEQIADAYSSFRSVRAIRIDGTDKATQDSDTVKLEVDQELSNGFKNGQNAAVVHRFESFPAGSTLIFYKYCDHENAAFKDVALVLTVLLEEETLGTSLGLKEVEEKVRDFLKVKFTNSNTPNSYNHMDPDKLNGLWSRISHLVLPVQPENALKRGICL
Albumin (Bos taurus), sequence (P02769 whole entry, looked up): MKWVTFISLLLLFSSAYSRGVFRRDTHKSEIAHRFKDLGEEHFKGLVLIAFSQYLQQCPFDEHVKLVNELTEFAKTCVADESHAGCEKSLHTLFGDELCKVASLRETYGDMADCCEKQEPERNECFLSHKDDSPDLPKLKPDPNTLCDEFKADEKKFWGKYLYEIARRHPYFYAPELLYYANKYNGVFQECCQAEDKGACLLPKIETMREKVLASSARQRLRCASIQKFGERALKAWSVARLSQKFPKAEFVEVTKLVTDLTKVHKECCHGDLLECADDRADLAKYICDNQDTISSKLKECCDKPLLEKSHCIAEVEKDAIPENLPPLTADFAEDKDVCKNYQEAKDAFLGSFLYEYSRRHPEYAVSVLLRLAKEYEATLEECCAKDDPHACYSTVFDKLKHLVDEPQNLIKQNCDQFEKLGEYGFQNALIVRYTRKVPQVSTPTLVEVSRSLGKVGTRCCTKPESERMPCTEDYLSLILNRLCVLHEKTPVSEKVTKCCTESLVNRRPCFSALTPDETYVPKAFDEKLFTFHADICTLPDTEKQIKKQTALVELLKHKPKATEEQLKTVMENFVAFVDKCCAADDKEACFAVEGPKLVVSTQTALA
Left-right determination factor 2 (Homo sapiens), sequence (O00292 whole entry, looked up): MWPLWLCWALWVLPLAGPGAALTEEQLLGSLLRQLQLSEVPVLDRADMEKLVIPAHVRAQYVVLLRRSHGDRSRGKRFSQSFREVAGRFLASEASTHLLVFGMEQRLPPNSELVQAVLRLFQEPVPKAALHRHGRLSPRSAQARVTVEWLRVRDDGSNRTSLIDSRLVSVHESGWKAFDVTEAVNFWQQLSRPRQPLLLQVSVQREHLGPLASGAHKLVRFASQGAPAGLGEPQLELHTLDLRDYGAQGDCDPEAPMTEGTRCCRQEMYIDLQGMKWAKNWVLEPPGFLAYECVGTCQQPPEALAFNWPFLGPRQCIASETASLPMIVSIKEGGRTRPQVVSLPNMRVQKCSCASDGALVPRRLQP
Alpha-bungarotoxin (Bungarus multicinctus), sequence (P60615 whole entry, looked up): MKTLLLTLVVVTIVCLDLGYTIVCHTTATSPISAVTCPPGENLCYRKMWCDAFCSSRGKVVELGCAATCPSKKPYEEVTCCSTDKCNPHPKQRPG

As to `O=C1NC(=O)C2C1C=CC(C(O)c1ccc(-c3ccccc3)s1)N2Nc1ccc(Cl)cc1Cl` (stereo not given), the composite z-score is 1.29 in [1]; -0.114 in [3]; 1.65 in test [4]; 1.03 in [5]; 0.1 in test [6]; 0.213 in test [7]. The composite z-score in test [8] was -0.358; in test [9], 0.712; in [10], 1.06; with Albumin (Bos taurus) it was 0.924; in test [12], 0.0979; in test [13], -0.0611. Moreover, the composite z-score in test [14] was 0.759; in test [15], 2.82; in test [16], 1.2; with Sam68 (KHDRBS1) it was 1.33; in test [17], -0.717; in [18], 1.06. The compound further displayed a z-score in test [2] of 1.7. Besides, in [11], the composite Z-score was 1.1 (inactive).
As to `COCCCNC(=O)[C@]1(Cc2ccccc2)N=C(c2ccc(OCCCO)cc2)O[C@@H]1c1ccccc1CN=[N+]=[N-]`, the composite z-score is 0.128 in test [1]; -0.254 in test [3]; 1.02 in [4]; 0.562 in test [5]; 0.116 in test [6]; 0.585 in test [7]. Further, the composite z-score worked out at 0.918 in test [8]; 2.48 in test [9]; 0.315 in [10]; 0.999 with Albumin (Bos taurus); 0.16 in test [12]; 0.266 in test [13]. Besides, the composite z-score in test [14] was 0.694; in test [15], 3.21; in [16], 0.465; in the test with Sam68 (KHDRBS1), 1.28; in test [17], -0.431; in test [18], 1.16. In [2], this compound returned a z-score of -2.18. In test [11], the composite Z-score was -0.127 (inactive).
In the case of `CC=CC(O)C1C=CC2C(=O)N(C)C(=O)C2N1N(c1ccccc1)c1ccccc1` (stereo not given), the composite z-score in [1] is -1.28; in test [3] it was 0.36; in test [4] it was -0.54; in test [5], -1.3; in [6], -0.104; in test [7], -0.0769. In addition, the composite z-score was -0.0281 in test [8]; 1.13 in [9]; 0.721 in test [10]; 0.803 with Albumin (Bos taurus); 0.0864 in [12]; 0.0843 in [13]. In addition, the composite z-score in [14] was 0.837; in test [15] it was -0.213; in [16] it was 0.198; in the test with Sam68 (KHDRBS1), -0.113; in test [17], 0.686; in test [18], 0.555. The same compound returned a z-score in test [2] of -0.332. Besides, the composite Z-score in test [11] is -0.222 (inactive).
On to `O=C1O[C@@H](c2ccccc2)[C@@H](c2ccccc2)N2[C@@H](c3ccccc3OCCO)[C@]3(C(=O)Nc4ccc(C#CC5(O)CCCCCC5)cc43)[C@@H](C(=O)N3CCN(c4ncccn4)CC3)[C@H]12`, for which the composite z-score is 1.38 in test [1]; 0.409 in test [3]; 0.586 in test [4]; 0.671 in test [5]; -0.0165 in [6]; -0.0234 in test [7]. Moreover, the composite z-score in test [8] was 0.118; in test [9] it was 1.5; in test [10], 0.894; with Albumin (Bos taurus), 0.287; in [12] it was -0.0416; in [13] it was -0.131. Also, the composite z-score in test [14] came out at 0.398; in [15], 1.47; in [16] it was 0.795; in the test with Sam68 (KHDRBS1), 1.21; in test [17] it was 0.183; in test [18], 1.02. For the same compound, the z-score in [2] is -2.29. Further, in [11], the composite Z-score was 0.276 (inactive).
As for `CC[C@@H]1C=C(C(=O)O)[C@H](c2cccc3ccccc23)N1S(=O)(=O)c1ccc(C)cc1`, the composite z-score in test [1] was 0.828; in test [3], 0.132; in test [4], 1.45; in test [5] it was 0.725; in test [6], 0.0742; in test [7], -0.17. In addition, the composite z-score is 0.526 in test [8]; 0.909 in test [9]; -0.158 in test [10]; 0.8 with Albumin (Bos taurus); 0.0225 in test [12]; 0.0477 in test [13]. In addition, the composite z-score in [14] was 0.664; in [15], 1.58; in [16], 0.687; with Sam68 (KHDRBS1), 1.05; in test [17], 0.0837; in [18] it was 0.774. Also, the z-score in test [2] was 0.0731. Besides, the composite Z-score in [11] is -0.122 (inactive).
For the compound `CCCCC(=C=CC[C@H](O)c1cccc(OCCO)c1)C[C@H](O)c1ccccn1`, the composite z-score in test [1] was -0.146; in test [3] it was 0.258; in test [4] it was 0.481; in [5] it was -0.784; in [6], -0.0239; in test [7] it was -0.13. The composite z-score is -0.23 in test [8]; 0.0971 in [9]; -0.0891 in [10]; 0.424 with Albumin (Bos taurus); -0.0014 in [12]; -0.153 in test [13]. Moreover, the composite z-score is 0.693 in test [14]; -0.0434 in test [15]; -0.165 in [16]; -0.15 in the test on Sam68 (KHDRBS1); 0.23 in [17]; 0.503 in [18]. The same compound came in with a z-score in test [2] of -1.05. Also, in test [11], the composite Z-score was 0.152 (inactive).
